The values that follow come from PubChem BioAssay (NCATS).

Results filed as inconclusive are left out. Where a call stands in place of a potency, no number is given. Active and inactive are the calls of the source. The call rests on the fitted dose curve; in most records, active means well fitted curve in the direction sought with a large enough effect; inconclusive means small, poorly fitted or top-dose-only effect, or another doubt; inactive means no such curve, though single readings can be large; an effect the other way counts as inactive or inconclusive.

The nature of the first assay: qHTS of pediatric cancer cell lines to identify multiple opportunities for drug repurposing: Primary screen for control Hh wild type fibroblast cells (AID 1347106).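 Further: a drop in luminescence marks cytotoxicity and a rise apparent proliferation; nearly all actives have a fitted effect of over 55% in size.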 The note with it: Hh wild-type fibroblast viability, CellTiter-Glo luminescence, 48 h; series mostly up to 46 µM. The method in brief:
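Cells (500-1,000/well) in growth media were settled 5 h at 37 degrees C, then given compounds for 48 h. Viability was read as CellTiter-Glo luminescence. Primary runs used MIPE at 11 points (0.78 nM-46 µM) and NPC at 8 points (0.59 nM-46 µM); follow-ups used 11 points.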
(In general: Quantitative high-throughput screening tests each substance at several concentrations.)
Take `CCCOc1ccc2nc(NC(=O)OC)[nH]c2c1`: the Potency entry is “inactive”.
Consider `CCc1nc(N)nc(N)c1-c1ccc(Cl)cc1`, for which the Potency entry was “inactive”.
Take `Cc1ncc([N+](=O)[O-])n1CC(C)O` (stereo unspecified): the Potency entry was “inactive”.
On the same count and under the same terms, the same measure for `O=c1oc2cc(O)ccc2s1`: “inactive”.
The same measure, in the same setting: the same measure for `CCOC(=O)C1=C[C@@H](OC(CC)CC)[C@H](NC(C)=O)[C@@H](N)C1`: “inactive”; for `CN(C)C(=O)[C@H](O)[C@H](Cc1ccccc1)NC(=O)c1cc2cc(Cl)ccc2[nH]1`: “inactive”; for `Cc1cccc(-c2[nH]ncc2-c2ccc3ncccc3n2)n1`: “inactive”.
For `Cc1nccn1CC1CCc2c(c3ccccc3n2C)C1=O` (stereo unspecified), the Potency entry is “inactive”.
Consider `Cc1cc(O)c2c(c1)C(=O)c1cc(O)cc(O)c1C2=O`, for which the Potency entry was “inactive”.
On to `N=C(N=C(N)N)N1CCOCC1`, for which the Potency entry is “inactive”.
The same measure, in the same setting: with `CCC(C)(Oc1ccc(C2(c3ccc(OC(C)(CC)C(=O)O)cc3)CCCCC2)cc1)C(=O)O` (stereo unspecified) the entry was “inactive”; with `Cc1nc(-c2ccc(OCC(C)C)c(C#N)c2)sc1C(=O)O`, “inactive”.
Same read-out and setting: the same measure for `Cn1c(NCCN(CCO)CCCc2ccc([N+](=O)[O-])cc2)cc(=O)n(C)c1=O`: “inactive”; for `C=C(c1ccc(C(=O)O)cc1)c1cc2c(cc1C)C(C)(C)CCC2(C)C`: “inactive”; for `Cc1c(OCC(F)(F)F)ccnc1CS(=O)c1nc2ccccc2[nH]1` (stereo unspecified): “inactive”.
Same read-out and setting: the same measure for `S=c1nc[nH]c2nc[nH]c12`: “inactive”; for `CN(C)[C@@H](CCOc1cccc2ccccc12)c1ccccc1`: “inactive”.
`O=C1c2c(O)cc(O)cc2OC(c2ccc(O)c(O)c2)C1O` (stereo unspecified): the Potency result was “inactive”.
The same measure, in the same setting: with `Cc1ccc(Nc2nccc(N(C)c3ccc4c(C)n(C)nc4c3)n2)cc1S(N)(=O)=O` the entry was “inactive”; with `C[C@H](Cn1cnc2c(N)ncnc21)OCP(=O)(O)O`, “inactive”.
Same read-out and setting: with `O=C(NC(Cc1cc(=O)[nH]c2ccccc12)C(=O)O)c1ccc(Cl)cc1` (stereo unspecified) the entry was “inactive”; with `COC1=C(OC)C(=O)C(CCCCCCCCCCO)=C(C)C1=O`, “inactive”.
Same read-out and setting: with `Cc1cccc(C#Cc2ccccc2)n1` the entry was “inactive”.
As for `O=Nc1c(-c2c(O)[nH]c3cc(Br)ccc23)[nH]c2ccccc12`, the Potency result was “inactive”.
`CCOC(=O)C(C)Oc1cccc2c(=O)n(CC(=O)Nc3ccc4c(c3)OCCO4)ccc12` (stereo unspecified): the Potency entry was “inactive”.
Turning to `CC[C@]1(O)C[C@H]2CN(CCc3c([nH]c4ccccc34)[C@@](C(=O)OC)(c3cc4c(cc3OC)N(C=O)[C@H]3[C@@](O)(C(=O)OC)[C@H](OC(C)=O)[C@]5(CC)C=CCN6CC[C@]43[C@@H]65)C2)C1`, the Potency entry was “inactive”.
Regarding `CNC[C@H](O)c1ccc(O)c(O)c1`, the Potency result is “inactive”.
As to `O=C(CS(=O)Cc1ccco1)NCC=CCOc1cc(CN2CCCCC2)ccn1` (stereo unspecified), the Potency entry is “inactive”.
Same read-out and setting: with `O=c1ccc2ccc(O)c(O)c2o1` the entry was “inactive”; with `O=C(O)c1cccc(-c2noc(-c3ccccc3F)n2)c1`, “inactive”; with `Cc1cccc(CN2CCN(C(c3ccccc3)c3ccc(Cl)cc3)CC2)c1` (stereo unspecified), “inactive”.
The same measure, in the same setting: with `O=C(O)CCNC(=O)c1ccc(N=Nc2ccc(O)c(C(=O)O)c2)cc1` the entry was “inactive”; with `COc1cc2c(cc1OC)C1CC(=O)C(CC(C)C)CN1CC2` (stereo unspecified), “inactive”.
Regarding `Nc1nc(Cl)nc2c1ncn2[C@H]1C[C@H](O)[C@@H](CO)O1`, the Potency entry was “inactive”.
For the molecule `COc1c(O)cc2c(c1O)[C@@H]1O[C@H](CO)[C@@H](O)[C@H](O)[C@H]1OC2=O`, the Potency result was “inactive”.
Same read-out and setting: with `c1ccc2[nH]c(-c3cscn3)nc2c1` the entry was “inactive”; with `O=C(NCCO[N+](=O)[O-])c1cccnc1`, “inactive”.

The nature of the next assay: qHTS of pediatric cancer cell lines to identify multiple opportunities for drug repurposing: Primary screen for Rh30 cells (AID 1347107). Further: nearly all actives have a fitted effect of over 75% in size. Further: potency means the concentration at half of the fitted maximal effect. Conditions: Rh30 rhabdomyosarcoma viability, CellTiter-Glo luminescence, 48 h; series mostly up to 46 µM. The method in brief: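 Cells (500-1,000/well) rested 5 h, then received compounds for 48 h; metabolically active cells were measured by CellTiter-Glo luminescence. Final concentrations spanned up to 46 µM (MIPE, 11-point) or 0.59 nM-46 µM (NPC, 8-point) in primary screens, 11-point in follow-ups.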
Regarding `CCCOc1ccc2nc(NC(=O)OC)[nH]c2c1`, the Potency result is “inactive”.
Take `CCc1nc(N)nc(N)c1-c1ccc(Cl)cc1`: the Potency result is “inactive”.
In the case of `Cc1ncc([N+](=O)[O-])n1CC(C)O` (stereo unspecified), the Potency entry is “inactive”.
For the molecule `O=c1oc2cc(O)ccc2s1`, the Potency result is “inactive”.
On the same count and under the same terms, the same measure for `CCOC(=O)C1=C[C@@H](OC(CC)CC)[C@H](NC(C)=O)[C@@H](N)C1`: “inactive”.
`Cc1cccc(-c2[nH]ncc2-c2ccc3ncccc3n2)n1`: the Potency result is “inactive”.
Turning to `Cc1nccn1CC1CCc2c(c3ccccc3n2C)C1=O` (stereo unspecified), the Potency entry is “inactive”.
The same measure, in the same setting: with `N=C(N=C(N)N)N1CCOCC1` the entry was “inactive”; with `Nc1nc(N)c(N=O)c(OCC2CCCCC2)n1`, “inactive”; with `CCC(C)(Oc1ccc(C2(c3ccc(OC(C)(CC)C(=O)O)cc3)CCCCC2)cc1)C(=O)O` (stereo unspecified), “inactive”.
On the same count and under the same terms, with `Cc1nc(-c2ccc(OCC(C)C)c(C#N)c2)sc1C(=O)O` the entry was “inactive”.
Still for that read-out and setting: with `Cn1c(NCCN(CCO)CCCc2ccc([N+](=O)[O-])cc2)cc(=O)n(C)c1=O` the entry was “inactive”; with `C=C(c1ccc(C(=O)O)cc1)c1cc2c(cc1C)C(C)(C)CCC2(C)C`, “inactive”; with `Cc1c(OCC(F)(F)F)ccnc1CS(=O)c1nc2ccccc2[nH]1` (stereo unspecified), “inactive”.
In the case of `CN(C)[C@@H](CCOc1cccc2ccccc12)c1ccccc1`, the Potency result was “inactive”.
Still for that read-out and setting: with `O=C1c2c(O)cc(O)cc2OC(c2ccc(O)c(O)c2)C1O` (stereo unspecified) the entry was “inactive”; with `Cc1ccc(Nc2nccc(N(C)c3ccc4c(C)n(C)nc4c3)n2)cc1S(N)(=O)=O`, “inactive”.
On the same count and under the same terms, the same measure for `C[C@H](Cn1cnc2c(N)ncnc21)OCP(=O)(O)O`: “inactive”; for `O=C(NC(Cc1cc(=O)[nH]c2ccccc12)C(=O)O)c1ccc(Cl)cc1` (stereo unspecified): “inactive”; for `COC1=C(OC)C(=O)C(CCCCCCCCCCO)=C(C)C1=O`: “inactive”.
Regarding `O=Nc1c(-c2c(O)[nH]c3cc(Br)ccc23)[nH]c2ccccc12`, the Potency is 18.7 µM (active).
The same measure, in the same setting: with `COc1cc2c(N3CCN(C(=O)Nc4ccc(OC(C)C)cc4)CC3)ncnc2cc1OCCCN1CCCCC1` the entry was “inactive”.
For `CCOC(=O)C(C)Oc1cccc2c(=O)n(CC(=O)Nc3ccc4c(c3)OCCO4)ccc12` (stereo unspecified), the Potency result was “inactive”.
`CC[C@]1(O)C[C@H]2CN(CCc3c([nH]c4ccccc34)[C@@](C(=O)OC)(c3cc4c(cc3OC)N(C=O)[C@H]3[C@@](O)(C(=O)OC)[C@H](OC(C)=O)[C@]5(CC)C=CCN6CC[C@]43[C@@H]65)C2)C1`: the Potency result was “inactive”.
With `CNC[C@H](O)c1ccc(O)c(O)c1`, the Potency result is “inactive”.
The same measure, in the same setting: with `O=C(CS(=O)Cc1ccco1)NCC=CCOc1cc(CN2CCCCC2)ccn1` (stereo unspecified) the entry was “inactive”.
For `O=c1ccc2ccc(O)c(O)c2o1`, the Potency result is “inactive”.
On to `O=C(O)c1cccc(-c2noc(-c3ccccc3F)n2)c1`, for which the Potency result was “inactive”.
In the case of `Cc1cccc(CN2CCN(C(c3ccccc3)c3ccc(Cl)cc3)CC2)c1` (stereo unspecified), the Potency result is “inactive”.
As to `O=C(O)CCNC(=O)c1ccc(N=Nc2ccc(O)c(C(=O)O)c2)cc1`, the Potency result was “inactive”.
Still for that read-out and setting: with `COc1cc2c(cc1OC)C1CC(=O)C(CC(C)C)CN1CC2` (stereo unspecified) the entry was “inactive”.
On the same count and under the same terms, with `COc1c(O)cc2c(c1O)[C@@H]1O[C@H](CO)[C@@H](O)[C@H](O)[C@H]1OC2=O` the entry was “inactive”.
For the molecule `c1ccc2[nH]c(-c3cscn3)nc2c1`, the Potency result was “inactive”.
Consider `O=C(NCCO[N+](=O)[O-])c1cccnc1`, for which the Potency entry was “inactive”.
